The values that follow come from publication PMC7862700, “An all-to-all approach to the identification of sequence-specific readers for epigenetic DNA modifications on cytosine”.

What all share (test): DAPPL (digital affinity profiling via proximity ligation, sequencing); 10 mM Tris-HCl pH 7.5, 50 mM NaCl, 1 mM DTT, 4% glycerol, room temperature, 30 min; GST-TFs on glutathione beads, 16-mer random dsDNA library, 0.1% formaldehyde crosslink after washing; high values mean tight binding
Holding throughout (conditions): protein: recombinant; tags: N-terminal GST; dsDNA, one strand shown

One assay concerns the target T1, FLI1 (Homo sapiens, UniProt Q01543 1-452).
T1 sequence: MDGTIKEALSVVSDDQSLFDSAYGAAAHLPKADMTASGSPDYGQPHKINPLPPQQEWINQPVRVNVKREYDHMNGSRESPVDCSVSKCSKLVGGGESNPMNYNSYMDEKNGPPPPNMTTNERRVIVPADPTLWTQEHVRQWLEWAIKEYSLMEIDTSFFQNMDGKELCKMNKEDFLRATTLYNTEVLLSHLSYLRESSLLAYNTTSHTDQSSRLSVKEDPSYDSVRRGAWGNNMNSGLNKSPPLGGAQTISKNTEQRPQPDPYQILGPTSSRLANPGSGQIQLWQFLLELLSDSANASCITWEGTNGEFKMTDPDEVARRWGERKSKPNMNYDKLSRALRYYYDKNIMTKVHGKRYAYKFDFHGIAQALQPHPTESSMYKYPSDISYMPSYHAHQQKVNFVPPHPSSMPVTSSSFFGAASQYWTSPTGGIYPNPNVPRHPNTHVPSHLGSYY
A digest of the protocol: (§1)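 Beads coated with glutathione captured GST-fused human transcription factors that had been expressed in yeast, and the factors were then given DNA barcodes and pooled with a tag-only sample. The pools were incubated with 200 nmole of a random double-stranded 16-mer DNA library in Tris/NaCl/DTT/glycerol buffer for 30 min at room temperature, washed, crosslinked with 0.1% formaldehyde and proximity-ligated with BsaI/T4 ligase at 37 °C for 1 h. PCR amplification and Illumina NextSeq500 sequencing came last. Binding signal is each hexamer's read frequency for a factor divided by its frequency for the tag-only sample.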

Another assay concerns the target T2, ELK1 (Homo sapiens, UniProt P19419 1-428).
T2 sequence: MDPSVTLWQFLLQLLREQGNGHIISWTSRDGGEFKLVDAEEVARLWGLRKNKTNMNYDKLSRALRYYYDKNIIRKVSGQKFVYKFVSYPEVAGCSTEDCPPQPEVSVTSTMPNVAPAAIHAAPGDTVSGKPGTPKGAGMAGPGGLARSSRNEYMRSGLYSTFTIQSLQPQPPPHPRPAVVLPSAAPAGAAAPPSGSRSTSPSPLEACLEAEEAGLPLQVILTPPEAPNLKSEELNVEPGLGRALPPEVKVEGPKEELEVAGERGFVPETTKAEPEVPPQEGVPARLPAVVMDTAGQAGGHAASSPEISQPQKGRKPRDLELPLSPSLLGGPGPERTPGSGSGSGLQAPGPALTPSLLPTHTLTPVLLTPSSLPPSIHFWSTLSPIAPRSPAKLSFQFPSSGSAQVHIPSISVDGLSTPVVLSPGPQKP
A digest of the protocol:
as §1

The next assay deals with T3, GABPA (Homo sapiens, UniProt Q06546 1-454).
T3 sequence: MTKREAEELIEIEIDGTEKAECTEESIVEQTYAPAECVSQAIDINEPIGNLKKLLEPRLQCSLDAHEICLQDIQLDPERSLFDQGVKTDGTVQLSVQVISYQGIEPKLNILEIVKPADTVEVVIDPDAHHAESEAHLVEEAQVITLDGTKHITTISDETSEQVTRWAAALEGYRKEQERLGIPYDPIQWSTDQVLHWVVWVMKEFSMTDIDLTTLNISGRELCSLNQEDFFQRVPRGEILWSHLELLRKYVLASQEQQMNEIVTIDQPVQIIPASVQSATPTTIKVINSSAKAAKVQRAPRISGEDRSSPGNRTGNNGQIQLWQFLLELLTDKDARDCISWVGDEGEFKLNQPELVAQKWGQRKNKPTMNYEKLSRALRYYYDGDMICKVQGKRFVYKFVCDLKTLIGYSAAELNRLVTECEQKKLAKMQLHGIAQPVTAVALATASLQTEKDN
A digest of the protocol:
as §1

The target in another assay is T4, ERG (Homo sapiens, UniProt P11308 1-479).
T4 sequence: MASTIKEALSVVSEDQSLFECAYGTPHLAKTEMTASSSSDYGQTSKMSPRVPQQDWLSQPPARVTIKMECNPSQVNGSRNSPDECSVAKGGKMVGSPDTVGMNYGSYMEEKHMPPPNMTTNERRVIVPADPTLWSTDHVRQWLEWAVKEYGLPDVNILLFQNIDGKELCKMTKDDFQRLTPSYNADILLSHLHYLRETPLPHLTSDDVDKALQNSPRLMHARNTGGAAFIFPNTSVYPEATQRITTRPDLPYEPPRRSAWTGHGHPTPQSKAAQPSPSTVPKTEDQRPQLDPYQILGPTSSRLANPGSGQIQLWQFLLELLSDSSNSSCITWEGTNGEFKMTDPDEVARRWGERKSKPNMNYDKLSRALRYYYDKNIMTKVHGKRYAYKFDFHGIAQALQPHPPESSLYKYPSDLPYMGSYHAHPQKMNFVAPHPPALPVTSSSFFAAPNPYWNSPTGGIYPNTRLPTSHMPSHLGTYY
In short, it runs like this: as §1

For a further assay, the target named is ELF1 (Homo sapiens, UniProt P32519 1-619). In short, it runs like this:
as §1

The target in the next assay is T5, EHF (Homo sapiens, UniProt Q9NZC4 1-300).
T5 sequence: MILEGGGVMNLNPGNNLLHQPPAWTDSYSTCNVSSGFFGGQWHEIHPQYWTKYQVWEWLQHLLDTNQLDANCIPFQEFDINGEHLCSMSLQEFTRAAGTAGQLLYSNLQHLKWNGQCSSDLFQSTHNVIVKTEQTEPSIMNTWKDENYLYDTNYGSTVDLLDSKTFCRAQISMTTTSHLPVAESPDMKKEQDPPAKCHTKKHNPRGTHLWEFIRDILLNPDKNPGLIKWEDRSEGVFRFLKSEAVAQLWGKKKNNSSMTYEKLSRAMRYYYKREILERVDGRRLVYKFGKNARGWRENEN
A digest of the protocol:
as §1

A further assay deals with SPI1 (Homo sapiens, UniProt P17947 1-270). In short, it runs like this:
as §1

A further assay concerns the target SPIB (Homo sapiens, UniProt Q01892 1-262). In short, it runs like this: as §1
A further assay deals with T6, ELK3 (Homo sapiens, UniProt P41970 1-407).
T6 sequence: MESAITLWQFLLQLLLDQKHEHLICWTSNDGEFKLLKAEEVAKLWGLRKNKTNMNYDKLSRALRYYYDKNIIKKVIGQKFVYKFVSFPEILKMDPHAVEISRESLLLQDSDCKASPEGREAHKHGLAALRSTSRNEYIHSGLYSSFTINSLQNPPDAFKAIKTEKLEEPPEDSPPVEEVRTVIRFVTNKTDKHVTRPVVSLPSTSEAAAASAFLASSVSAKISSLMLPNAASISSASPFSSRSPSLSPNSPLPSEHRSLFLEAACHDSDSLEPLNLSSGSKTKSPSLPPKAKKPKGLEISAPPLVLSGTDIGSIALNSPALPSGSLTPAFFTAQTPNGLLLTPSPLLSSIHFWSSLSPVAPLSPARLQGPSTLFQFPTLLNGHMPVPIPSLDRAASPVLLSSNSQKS
A digest of the protocol:
as §1

The target in a further assay is T7, FEV (Homo sapiens, UniProt Q99581 1-238).
T7 sequence: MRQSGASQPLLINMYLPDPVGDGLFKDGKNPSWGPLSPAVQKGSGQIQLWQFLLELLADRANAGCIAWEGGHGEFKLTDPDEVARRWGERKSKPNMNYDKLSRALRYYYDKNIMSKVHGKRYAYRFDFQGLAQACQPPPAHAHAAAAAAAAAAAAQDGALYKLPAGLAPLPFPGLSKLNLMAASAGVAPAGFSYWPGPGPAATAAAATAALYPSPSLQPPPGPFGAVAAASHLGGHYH
In short, it runs like this: as §1

Another assay has as its target ETV5 (Homo sapiens, UniProt P41161 1-510). A digest of the protocol:
as §1

Another assay addresses T8, SPIC (Homo sapiens, UniProt Q8N5J4 1-248).
T8 sequence: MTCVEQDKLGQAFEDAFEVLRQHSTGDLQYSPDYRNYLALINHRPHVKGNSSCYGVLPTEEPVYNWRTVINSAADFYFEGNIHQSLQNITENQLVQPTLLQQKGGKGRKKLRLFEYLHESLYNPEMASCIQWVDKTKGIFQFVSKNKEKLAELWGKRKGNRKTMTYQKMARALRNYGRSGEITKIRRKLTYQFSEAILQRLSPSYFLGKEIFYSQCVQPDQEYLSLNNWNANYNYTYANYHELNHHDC
A digest of the protocol:
as §1

The target of the next assay is ELF4 (Homo sapiens, UniProt Q99607 1-663). A digest of the protocol: as §1
Sequence of ELF4 (Q99607 whole entry): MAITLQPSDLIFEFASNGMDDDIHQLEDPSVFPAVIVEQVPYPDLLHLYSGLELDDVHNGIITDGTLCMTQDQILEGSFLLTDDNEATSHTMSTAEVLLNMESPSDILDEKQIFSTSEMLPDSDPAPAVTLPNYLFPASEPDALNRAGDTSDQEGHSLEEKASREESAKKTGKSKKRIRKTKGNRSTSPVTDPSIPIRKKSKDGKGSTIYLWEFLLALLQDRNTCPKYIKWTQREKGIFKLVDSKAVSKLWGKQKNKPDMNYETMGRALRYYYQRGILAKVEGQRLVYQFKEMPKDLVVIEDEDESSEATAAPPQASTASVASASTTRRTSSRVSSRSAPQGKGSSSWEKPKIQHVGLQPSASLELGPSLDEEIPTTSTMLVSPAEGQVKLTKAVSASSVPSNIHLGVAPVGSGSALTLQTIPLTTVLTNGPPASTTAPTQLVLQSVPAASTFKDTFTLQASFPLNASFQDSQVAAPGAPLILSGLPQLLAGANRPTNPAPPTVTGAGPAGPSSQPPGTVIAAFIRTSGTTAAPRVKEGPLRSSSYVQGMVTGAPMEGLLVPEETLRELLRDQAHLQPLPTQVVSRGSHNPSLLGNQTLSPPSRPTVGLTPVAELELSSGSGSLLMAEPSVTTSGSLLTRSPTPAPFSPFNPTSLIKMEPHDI
In a further assay the target is ETV1 (Homo sapiens, UniProt P50549 1-477). In short, it runs like this: as §1
Sequence of ETV1 (P50549 whole entry): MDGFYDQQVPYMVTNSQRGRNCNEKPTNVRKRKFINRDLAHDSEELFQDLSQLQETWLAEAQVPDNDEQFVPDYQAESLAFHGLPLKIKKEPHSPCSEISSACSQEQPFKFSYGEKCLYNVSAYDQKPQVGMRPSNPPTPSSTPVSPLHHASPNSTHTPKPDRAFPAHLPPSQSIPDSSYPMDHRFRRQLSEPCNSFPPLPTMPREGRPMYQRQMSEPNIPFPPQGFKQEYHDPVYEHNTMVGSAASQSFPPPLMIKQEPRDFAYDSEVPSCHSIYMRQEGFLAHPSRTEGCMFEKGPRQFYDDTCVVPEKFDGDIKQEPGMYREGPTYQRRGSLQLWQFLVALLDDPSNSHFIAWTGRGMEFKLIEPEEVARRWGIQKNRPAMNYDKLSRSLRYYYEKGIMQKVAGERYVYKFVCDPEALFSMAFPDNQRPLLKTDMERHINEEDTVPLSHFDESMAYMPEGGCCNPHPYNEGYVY
In the next assay the target is T9, ERF (Homo sapiens, UniProt P50548 1-548).
T9 sequence: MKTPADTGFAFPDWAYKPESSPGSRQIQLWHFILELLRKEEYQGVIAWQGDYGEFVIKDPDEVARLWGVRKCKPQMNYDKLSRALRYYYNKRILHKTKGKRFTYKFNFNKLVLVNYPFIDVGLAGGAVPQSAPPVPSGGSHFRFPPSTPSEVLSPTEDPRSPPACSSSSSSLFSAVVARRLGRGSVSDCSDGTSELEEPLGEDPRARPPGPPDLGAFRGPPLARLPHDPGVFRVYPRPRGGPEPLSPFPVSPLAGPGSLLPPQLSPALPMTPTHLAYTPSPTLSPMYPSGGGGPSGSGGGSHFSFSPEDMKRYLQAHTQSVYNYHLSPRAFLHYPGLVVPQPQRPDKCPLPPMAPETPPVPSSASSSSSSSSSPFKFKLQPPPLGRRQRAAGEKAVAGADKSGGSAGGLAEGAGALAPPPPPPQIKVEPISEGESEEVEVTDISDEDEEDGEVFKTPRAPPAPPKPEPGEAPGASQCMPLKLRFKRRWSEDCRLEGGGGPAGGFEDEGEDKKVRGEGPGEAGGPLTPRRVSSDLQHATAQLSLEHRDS
A digest of the protocol: as §1

The target of a further assay is T10, ETV3L (Homo sapiens, UniProt Q6ZN32 1-361).
T10 sequence: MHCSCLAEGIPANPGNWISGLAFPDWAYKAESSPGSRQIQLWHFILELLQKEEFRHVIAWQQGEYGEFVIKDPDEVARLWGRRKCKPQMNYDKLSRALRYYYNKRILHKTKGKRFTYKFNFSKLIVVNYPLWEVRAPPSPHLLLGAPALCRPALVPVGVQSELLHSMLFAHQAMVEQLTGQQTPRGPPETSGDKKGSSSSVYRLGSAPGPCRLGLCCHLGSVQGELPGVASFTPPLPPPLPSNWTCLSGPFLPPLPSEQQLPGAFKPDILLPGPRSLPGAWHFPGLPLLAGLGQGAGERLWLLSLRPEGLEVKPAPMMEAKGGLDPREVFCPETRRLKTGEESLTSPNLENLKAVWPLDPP
A digest of the protocol: as §1

In the next assay the target is T11, ETS2 (Homo sapiens, UniProt P15036 1-469).
T11 sequence: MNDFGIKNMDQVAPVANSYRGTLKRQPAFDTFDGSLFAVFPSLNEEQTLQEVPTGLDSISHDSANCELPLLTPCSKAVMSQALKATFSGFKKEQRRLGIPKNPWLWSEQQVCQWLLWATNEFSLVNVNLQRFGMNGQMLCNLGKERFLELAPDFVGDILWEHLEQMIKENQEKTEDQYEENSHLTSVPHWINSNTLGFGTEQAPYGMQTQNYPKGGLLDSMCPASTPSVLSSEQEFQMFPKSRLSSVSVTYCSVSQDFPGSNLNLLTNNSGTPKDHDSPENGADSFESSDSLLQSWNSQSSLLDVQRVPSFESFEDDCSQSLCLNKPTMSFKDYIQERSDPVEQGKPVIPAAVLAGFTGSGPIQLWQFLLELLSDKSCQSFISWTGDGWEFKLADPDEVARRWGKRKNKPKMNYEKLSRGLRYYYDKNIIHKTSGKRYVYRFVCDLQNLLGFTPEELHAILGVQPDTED
A digest of the protocol:
as §1

The target in the next assay is T12, ELF5 (Homo sapiens, UniProt Q9UKW6-2 1-255).
T12 sequence: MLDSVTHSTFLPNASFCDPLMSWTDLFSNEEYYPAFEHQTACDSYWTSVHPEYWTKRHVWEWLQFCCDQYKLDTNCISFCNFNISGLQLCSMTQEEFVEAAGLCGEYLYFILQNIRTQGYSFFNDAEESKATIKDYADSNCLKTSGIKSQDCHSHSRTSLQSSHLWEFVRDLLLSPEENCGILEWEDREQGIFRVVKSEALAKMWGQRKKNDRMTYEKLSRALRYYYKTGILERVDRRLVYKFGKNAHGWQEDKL
In short, it runs like this:
as §1

Another assay concerns the target T13, ETV3 (Homo sapiens, UniProt P41162-2 1-143).
T13 sequence: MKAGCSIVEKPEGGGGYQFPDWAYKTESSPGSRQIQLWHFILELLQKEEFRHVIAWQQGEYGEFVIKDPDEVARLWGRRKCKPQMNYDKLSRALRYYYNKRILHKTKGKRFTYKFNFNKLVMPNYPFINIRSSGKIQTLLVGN
In short, it runs like this:
as §1

The next assay deals with ETV6 (Homo sapiens, UniProt P41212 1-452). A digest of the protocol:
as §1

Sequence of ETV5 (P41161 whole entry): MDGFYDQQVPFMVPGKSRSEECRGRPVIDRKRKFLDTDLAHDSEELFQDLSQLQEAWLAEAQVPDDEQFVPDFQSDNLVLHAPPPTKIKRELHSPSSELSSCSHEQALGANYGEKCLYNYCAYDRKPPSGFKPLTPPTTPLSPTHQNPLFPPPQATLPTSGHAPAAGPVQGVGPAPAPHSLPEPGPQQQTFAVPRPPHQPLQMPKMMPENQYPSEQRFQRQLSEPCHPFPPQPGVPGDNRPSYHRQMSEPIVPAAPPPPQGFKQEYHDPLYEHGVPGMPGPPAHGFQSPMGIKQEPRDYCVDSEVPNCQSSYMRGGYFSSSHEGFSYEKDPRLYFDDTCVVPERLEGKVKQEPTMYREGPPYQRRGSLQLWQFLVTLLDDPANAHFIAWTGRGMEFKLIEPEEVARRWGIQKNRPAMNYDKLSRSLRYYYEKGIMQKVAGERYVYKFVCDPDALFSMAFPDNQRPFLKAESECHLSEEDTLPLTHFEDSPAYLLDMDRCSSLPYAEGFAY
Sequence of ELF1 (P32519 whole entry): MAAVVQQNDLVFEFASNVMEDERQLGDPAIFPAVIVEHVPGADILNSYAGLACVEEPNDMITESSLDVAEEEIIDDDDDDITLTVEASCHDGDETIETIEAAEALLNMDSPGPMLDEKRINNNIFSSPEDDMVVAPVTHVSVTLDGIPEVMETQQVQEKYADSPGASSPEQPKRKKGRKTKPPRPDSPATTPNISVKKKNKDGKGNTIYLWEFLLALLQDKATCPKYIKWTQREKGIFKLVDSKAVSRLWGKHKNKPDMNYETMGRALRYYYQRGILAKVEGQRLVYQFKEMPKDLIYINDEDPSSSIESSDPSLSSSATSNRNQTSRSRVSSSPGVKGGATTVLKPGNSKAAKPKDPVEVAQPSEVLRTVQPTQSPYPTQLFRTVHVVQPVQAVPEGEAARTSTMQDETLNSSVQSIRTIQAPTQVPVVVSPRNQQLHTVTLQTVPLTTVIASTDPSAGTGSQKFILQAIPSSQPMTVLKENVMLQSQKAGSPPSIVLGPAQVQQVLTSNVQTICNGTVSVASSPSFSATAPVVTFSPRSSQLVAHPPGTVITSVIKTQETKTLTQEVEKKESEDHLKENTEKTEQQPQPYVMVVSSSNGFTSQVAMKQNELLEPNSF
Sequence of ETV6 (P41212 whole entry): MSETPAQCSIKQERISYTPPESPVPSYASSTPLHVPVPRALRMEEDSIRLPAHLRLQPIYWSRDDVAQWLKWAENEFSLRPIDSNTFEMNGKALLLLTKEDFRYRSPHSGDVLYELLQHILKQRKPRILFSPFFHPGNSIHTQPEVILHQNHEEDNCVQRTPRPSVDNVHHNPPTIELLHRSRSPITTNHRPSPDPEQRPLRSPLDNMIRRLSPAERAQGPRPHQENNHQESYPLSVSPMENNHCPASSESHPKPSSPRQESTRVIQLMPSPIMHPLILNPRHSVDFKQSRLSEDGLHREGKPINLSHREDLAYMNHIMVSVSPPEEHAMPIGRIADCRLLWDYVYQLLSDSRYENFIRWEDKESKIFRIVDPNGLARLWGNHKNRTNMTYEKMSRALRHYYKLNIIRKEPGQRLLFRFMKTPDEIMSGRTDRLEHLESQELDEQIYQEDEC
Sequence of SPIB (Q01892 whole entry): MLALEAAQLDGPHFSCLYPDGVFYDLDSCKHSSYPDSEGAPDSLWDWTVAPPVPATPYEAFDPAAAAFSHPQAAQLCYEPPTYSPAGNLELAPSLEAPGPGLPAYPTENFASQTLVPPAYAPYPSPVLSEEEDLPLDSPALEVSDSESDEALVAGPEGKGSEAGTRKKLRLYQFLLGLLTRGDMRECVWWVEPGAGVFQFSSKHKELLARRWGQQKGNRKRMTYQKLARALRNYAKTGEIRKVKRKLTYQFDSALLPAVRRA

Turning to CGTCGC, the binding signal is 1.31 fold enrichment (6-mer frequency, TF over GST control) in the assay with FLI1; 1.2 fold enrichment (6-mer frequency, TF over GST control) in the assay with ELK1; 1.24 fold enrichment (6-mer frequency, TF over GST control) with GABPA; 1.19 fold enrichment (6-mer frequency, TF over GST control) in the assay with ERG; 1.21 fold enrichment (6-mer frequency, TF over GST control) in the assay with ELF1; 1.14 fold enrichment (6-mer frequency, TF over GST control) with EHF. In addition, the binding signal with SPI1 is 1.21 fold enrichment (6-mer frequency, TF over GST control); with SPIB, 1.25 fold enrichment (6-mer frequency, TF over GST control); with ELK3, 1.09 fold enrichment (6-mer frequency, TF over GST control); with FEV, 1.14 fold enrichment (6-mer frequency, TF over GST control); with ETV5, 1.12 fold enrichment (6-mer frequency, TF over GST control); with SPIC it was 1.07 fold enrichment (6-mer frequency, TF over GST control). Moreover, the binding signal with ELF4 was 1.06 fold enrichment (6-mer frequency, TF over GST control); with ETV1 it was 1.3 fold enrichment (6-mer frequency, TF over GST control); in the assay with ERF it was 1.3 fold enrichment (6-mer frequency, TF over GST control); with ETV3L, 1.13 fold enrichment (6-mer frequency, TF over GST control); with ETS2 it was 1.14 fold enrichment (6-mer frequency, TF over GST control); with ELF5, 1.19 fold enrichment (6-mer frequency, TF over GST control). For the same sequence, the binding signal with ETV3 was 1.2 fold enrichment (6-mer frequency, TF over GST control); in the assay with ETV6, 1.2 fold enrichment (6-mer frequency, TF over GST control).
